# TTR transcr act – TTR transcription activators in neuroblastoma reporter cells, primary screen, cell-based, luminescence, SH-SY5Y, TTR promoter Gaussia luciferase; AID 1117267, 2014; 92,000 tested, 1.3% active; activation, % at 16.7 µM; 100% = recombinant luciferase protein wells;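 active means activation above the mean of all tested compounds plus 3 SD, cut at about 9.5% in these data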;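 further: cells exposed to compounds for one day before reading; 0% = median of all test compound wells on the plate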
# HuH7 TTR inh – TTR promoter reporter inhibitors in hepatoma cells, counter-screen for TTR transcription activator project, cell-based, luminescence, HuH7 hepatoma; shares compounds with TTR transcr act; HuH7 TTR promoter-Gaussia luciferase reporter; inhibition, % at 16.7 µM; 1,100 tested, 4% active;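 active means average inhibition above the solvent-only control wells' mean plus 3 SD, cut at about 15% in these data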;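 further: 0% = cells with DMSO only and 100% = cells with inhibitor control FD; inhibitors lower well luminescence so higher value means more inhibition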
# TTR up confirm – TTR transcription activators, retest, confirmation, cell-based, luminescence, SH-SY5Y, triplicate. shares compounds with TTR transcr act. SHSY5Y TTR promoter Gaussia luciferase; 100% = purified Lucia enzyme wells, no cells. activation, % at 16.7 µM. 1,100 tested, under 10 active. AID 1117280, 2014;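 active means mean activation above a set limit taken from the earlier primary screen, cut at about 11% in these data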;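 further: 0% = DMSO-treated cells and 100% = recombinant Lucia luciferase without cells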
# Active calls of the source: *. The entries come from a sample that favours hits as a whole.
SMILES,TTR transcr act,others
Cc1cc(NC(=O)NN2CCOCC2)nn1-c1c(Cl)cc(Cl)cc1Cl,-2,
COC(=O)[C@@]1(C)[C@H]2C(=O)N(Cc3ccccc3)C(=O)[C@H]2[C@H]2CN=C(SCc3ccccc3)N21,2,
Cc1cccc(NS(=O)(=O)c2cc(C(=O)N3CCCC3)ccc2Cl)c1,10*,HuH7 TTR inh=-10;TTR up confirm=0
C[C@@H]1CN([C@@H](C)CO)C(=O)c2cccc(NS(C)(=O)=O)c2O[C@H]1CN(C)Cc1ccc(Oc2ccccc2)cc1,19*,HuH7 TTR inh=5;TTR up confirm=0
CN(CC(=O)Nc1ccc(Cl)c(C(F)(F)F)c1)C(=O)c1cc(=O)c2ccccc2o1,0,
Nc1[nH]c(C(=O)c2ccc(Br)cc2)c(-c2ccc(Br)cc2)c1C(=O)N1CCCCC1,0,
COc1ccc(C)cc1NC(=O)C(=O)NNC(=O)COc1ccc(Cl)cc1,2,
CCCc1nc2ccc(Cl)cn2c1Cc1ccsc1,-1,
COc1ccc(OC)c(NC(=O)O[C@@H]2CC[C@@]34CCCN3C(=O)CCC[C@H]4C2)c1,1,
COc1cc(CO)ccc1OCC(=O)N1CCc2ccccc21,-2,
COc1nc(Oc2ccc(/C=N/O)cc2)nc(N(C)C)n1,-1,
CNC(=S)NNC(=O)c1sc(-c2cc(C)on2)nc1C,14*,HuH7 TTR inh=-7;TTR up confirm=-1
C[C@@H]1CN([C@@H](C)CO)C(=O)CCCn2nncc2CO[C@H]1CN(C)C(=O)C1CCCCC1,-1,
COc1ccc(CCNc2c3ccccc3nc3ccccc23)cc1OC,11*,HuH7 TTR inh=-17;TTR up confirm=14*
CC(C)(C)C(=O)NNC(=O)c1cc(C(C)(C)C)nn1Cc1ccccc1,0,
O=C(NCCCc1ccccc1)[C@H](Cc1c[nH]c2ccccc12)NC1(C(=O)NCCc2c[nH]c3ccccc23)CCC1,-2,
CC(CNCCCn1cnc2c(OCc3ccccc3)ncnc21)c1ccccc1 (centres undefined),0,
CCOC(=O)C1=C[C@@H](CC)N(S(=O)(=O)c2ccc(C)cc2)[C@H]1c1cccc(Cl)c1,0,
O=C(NCCN1CCCC1)c1ccccc1Cl,0,
CCOC(=O)[C@@]12CCC3=C1N(CCC3)C(=O)[C@H](CC(=O)N1CCC(c3ccccc3)CC1)C2,2,
O=C(NCc1ccccc1)OC1CCC12CCC(c1ccccc1)CC2 (centres undefined),1,
COc1ccc(C(=O)N2CCCc3ccccc32)cc1,6,
COC(=O)[C@]12C[C@H](CC(=O)NCCCN3CCCC3=O)C(=O)N(Cc3ccc4c(c3)OCO4)C1=C[C@H](C(C)C)O[C@@H]2C1CC1,0,
CC(C)(C)OC(=O)NCCCCCNC(=O)c1[nH]cnc1C(=O)Nc1cc(Br)ccc1F,-3,
O=C(O)CCNS(=O)(=O)c1ccc2ccccc2c1,1,
SMILES,TTR transcr act,others
O=C(N=Nc1c(O)[nH]c2ccccc12)c1ccc2c(c1)OCO2,0,
O=C(c1ccc(Cl)c(S(=O)(=O)N2CCOCC2)c1)N1CCCC1,-1,
Cc1csc(NC(=O)CSc2nnc(Cc3cccn3C)n2-c2ccc(F)cc2)n1,0,
COc1ccc2c(CCN3C(=O)c4ccccc4C3=O)c(-c3c(CCN4C(=O)c5ccccc5C4=O)c4ccccc4n3C(=O)OC(C)(C)C)[nH]c2c1,0,
COC(=O)[C@@]12CCCN1[C@H](c1ccc(-c3ccccc3)cc1)[C@H]1C(=O)N(C)C(=O)[C@H]12,4,
O=C(CNC(=O)c1ccccc1)NCC(=O)OCC(=O)c1ccccc1Cl,2,
CCC(=O)N1CCC1(C)C(=O)Nc1ccc(F)cc1 (centres undefined),0,
CCOC(=O)[C@@H]1[C@H]2COc3ccc(Br)cc3[C@@H]2N2C(=O)N(c3ccc(F)cc3)C(=O)[C@@]12C,16*,HuH7 TTR inh=-34;TTR up confirm=0
O=c1c2cc3cc(Cl)ccc3nc2ncn1CCc1ccc(O)cc1,0,
COC(C)(C)[C@H](O)COc1c2ccoc2cc2oc(=O)ccc12,13*,HuH7 TTR inh=-21;TTR up confirm=0
COc1ccc(CC(=O)N2CCc3ccccc32)cc1,21*,HuH7 TTR inh=-24;TTR up confirm=0
Cc1ccc(-c2n[nH]c(=S)n2/N=C/c2cccs2)cc1,14*,HuH7 TTR inh=-16;TTR up confirm=0
CC(C)(C)OC(=O)[C@H](Cc1ccccc1)NCC(=O)OCc1ccc(C(=O)NCc2ccccc2)cc1,-1,
CC(C)NC(=O)CSc1nc(N)c(NC(=O)c2ccccc2F)c(=O)[nH]1,1,
O=C(/C=C/[C@H]1O[C@@H](n2cnc3c(NC(=O)c4ccccc4)ncnc32)[C@H](O)[C@@H]1O)NCCc1ccc(F)cc1,21*,HuH7 TTR inh=-22;TTR up confirm=0
